12-LOX inh – ALOX12 (human) lipoxygenase inhibition. purified 12hLO, xylenol orange hydroperoxide absorbance. Potency, µM (series often up to 108 µM), for inactives: at the top dose activity change, negative = inhibition, actives largely listed as inhibitors. hit rate 1.1% among 580,000. AID 1671190; note: % is set by controls: 0 for no effect and ±100 for the full control effect
Target sequence (P18054 whole entry, looked up): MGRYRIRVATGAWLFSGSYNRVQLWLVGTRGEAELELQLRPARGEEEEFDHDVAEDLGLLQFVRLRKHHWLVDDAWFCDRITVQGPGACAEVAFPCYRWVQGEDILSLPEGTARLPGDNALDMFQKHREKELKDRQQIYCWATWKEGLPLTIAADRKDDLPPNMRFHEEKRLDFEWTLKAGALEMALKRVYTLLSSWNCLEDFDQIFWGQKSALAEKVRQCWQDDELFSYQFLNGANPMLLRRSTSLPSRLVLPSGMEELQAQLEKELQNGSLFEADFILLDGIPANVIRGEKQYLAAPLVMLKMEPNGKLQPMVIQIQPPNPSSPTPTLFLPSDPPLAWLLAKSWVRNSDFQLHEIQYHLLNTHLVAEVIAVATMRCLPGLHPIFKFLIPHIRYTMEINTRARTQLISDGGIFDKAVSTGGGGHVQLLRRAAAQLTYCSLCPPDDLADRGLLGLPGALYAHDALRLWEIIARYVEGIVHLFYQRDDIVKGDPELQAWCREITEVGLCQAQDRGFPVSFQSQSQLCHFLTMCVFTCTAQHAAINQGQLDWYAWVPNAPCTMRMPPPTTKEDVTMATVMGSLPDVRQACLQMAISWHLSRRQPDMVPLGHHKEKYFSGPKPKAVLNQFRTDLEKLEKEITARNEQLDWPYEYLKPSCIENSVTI
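Purified human 12hLO at 150 nM in 25 mM Hepes, 0.01% Triton X-100, pH 7.0, preincubated 15 min at room temperature with compound. Reaction started with 40 uM arachidonic acid, 30 min at room temperature. Hydroperoxide measured by Fe-xylenol orange, 573/405 nm absorbance ratio.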
TGFb inhibitor – blocks TGF-b signaling; HepG2 CAGA-GFP TGF-b/SMAD3 reporter, GFP fluorescence, 18 h; TGF-beta stimulated, 500 pg/mL final; AID 588855; Potency, µM (titrated, usually from 46.1 µM), for the others: at the top dose activity, negative = inhibition, most hits filed as inhibitors; hit rate 1.2% among 410,000; note: % is set by controls: 0 for no effect and ±100 for the full control effect; nearly all actives have a fitted effect of over 65% in size
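HEPG2 CAGA-GFP, 1000 cells/well; 2 h settle, 37 C; cpd via pin tool; TGF-b 500 pg/mL final; 18 h, 37 C; GFP imaging ex488/em500-530; %Activity normalised to -TGF-b and +DMSO controls; CRC fit, curve class.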
S2 tox – cell viability loss in ATXN counter-screen | S2 cells (HEK-293 line with an ATXN2-luciferase reporter) viability, CellTiter-Fluor protease fluorescence, 24 h | Potency, µM (top dose mostly 56.7 µM), hits mostly cytotoxic | hit rate 0.49% among 400,000 | AID 651635; note: nearly all actives have a fitted effect of over 40% in size
ATXN2 expr inh – inhibitors of ATXN2 expression. HEK-293 ATXN2-luciferase reporter, luminescence, 24 h. Potency, µM (highest dose often 57 µM), for the others: top-dose activity change, negative = inhibition, usual class: inhibitors. hit rate 0.72% among 360,000; note: % is set by controls: 0 for no effect and ±100 for the full control effect; nearly all actives have a fitted effect of over 55% in size
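qHTS (up to 57 uM final) was run with 24 h compound exposure of reporter cells at 37 °C. Each well was multiplexed: SteadyGlo luminescence measured ATXN2-luciferase expression after a fluorogenic Gly-Phe-AFC viability readout (25 uM final).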
HepG2 tox – kills HepG2 cells in TGF-b inhibitor counter-screen. hit rate 0.76% among 410,000. Potency, µM (titrated, usually from 46.1 µM), for inactives: top-dose activity change, negative = cytotoxicity, usual class: cytotoxic. HepG2 CAGA-GFP viability, ATP luminescence, 18 h. AID 588856
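CellTiter-Glo luminescence gave cytotoxicity after 18 hours at 37 degrees C. The cells were HepG2 CAGA-GFP in 1% FBS DMEM, stimulated with 500 pg/mL TGF-beta after compound addition. %Activity was normalised to no-cell wells (complete cell-killing) and DMSO (no toxicity), and curves were fitted and classified.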
The depositor's hits bear a star; i = inactive; u = inconclusive; x = not tested or not shown; [ ] = dose if it differs, or a comment. This is a sample that favours compounds with a hit; in the whole collection about 2.7% have one here. Calls come from the whole dose curve; as a rule, active = well fitted curve in the direction sought with a large enough effect; inconclusive = small, poorly fitted or top-dose-only effect, or another doubt; inactive = no such curve, though single readings can be large; an effect the other way counts as inactive or inconclusive. Potency is the fitted concentration of half-maximal effect.

SMILES | 12-LOX inh | TGFb inhibitor | S2 tox | ATXN2 expr inh | HepG2 tox
CCOC(=O)c1ccc(/C=C2/C=C(c3ccccc3)N(c3ccc(Cl)c(C(=O)O)c3)C2=O)cc1 | 44.7µM* | -29.4% | u | 10.6µM* | -35.4%
Cc1ccc(-c2cc(C(=O)Nc3cccnc3)c3ccccc3n2)o1 | 10µM* | -46.8% | i | u | -48.8%
CN1c2cc(C(=O)Nc3cccc(Cl)c3)ccc2C(=O)N2CCCCC21 (centres undefined) | 34.2% | x | x | x | x
COc1ccc(-n2nc3n(c2=O)CCN(Cc2cccc4ccccc24)C3)cc1 | 0.7%[6.33 µM] | x | x | x | x
COc1ccc(OC)c(NC(=O)c2cccc(N3C(=O)C4C5C=CC(C6CC56)C4C3=O)c2)c1 (centres undefined) | 3.4% | u | 14.1µM* | x | -16.0%
O=C1CO[C@H]2CN(c3ncccn3)C[C@H]2N1CC1CCCCC1 | 28.2µM* | x | x | x | x
CS(=O)(=O)N1CCCN(C2CCOCC2)CCNC(=O)CC1c1ccccc1 (centres undefined) | 7.8% | x | x | x | x
Cn1cc(C(=O)NC2(C)CCS(=O)(=O)C2)c2ccccc21 (centres undefined) | 12.6µM* | x | x | x | x
O=C(c1ccc2c(c1)OCO2)C1CCCN(Cc2cccc(C(F)(F)F)c2)C1 (centres undefined) | -2.6% | u | i | -14.1% | -32.7%
Cc1ccc(C2c3c(-c4ccccc4O)n[nH]c3C(=O)N2CCCO)cc1 (centres undefined) | -17.2% | 38.3% | u | -29.6% | 2.6%
COc1ccc(Cc2c(-c3cccc(Cl)c3)nc3ccc(C)cn23)c(C)c1 | 10µM* | u | u | 9.3% | -44.6%
O=c1c(-c2ccc([N+](=O)[O-])cc2)coc2c(O)c(O)ccc12 | 6.31µM* | -16.4% | u | -38.2% | -4.3%
CCc1ccccc1NC(=O)C(CC)Sc1nc2cc3c(cc2c(=O)n1Cc1ccco1)OCO3 (centres undefined) | -4.2% | 6.3% | 17.8µM* | 15.8µM* | -6.0%
COc1cc(C(=O)Nc2c(NC3CCCCC3)c3ccccc3oc2=O)ccc1OC(C)=O | -34.5% | x | x | x | x
CCCSc1oc(-c2ccco2)nc1S(=O)(=O)c1ccc(Cl)cc1 | 39.8µM* | 0.0% | i | -21.7% | -21.7%
O=C(Nc1c(-c2ccc(F)cc2)nc2sccn12)c1ccc(S(=O)(=O)N2CCOCC2)cc1 | 17.6% | x | x | x | x
CC(=O)O[C@H]1C(=O)[C@@]2(C)[C@H]([C@H](OC(=O)c3ccccc3)[C@]3(O)C[C@H](OC(=O)[C@H](O)C(NC(=O)c4ccccc4)c4ccccc4)C(C)=C1C3(C)C)[C@]1(OC(C)=O)CO[C@@H]1C[C@@H]2O (some centres undefined) | -4.7% | u | u | -25.0% | -9.1%
COc1cc(C2OCC3C(c4ccc(OC5OC(CO)C(O)C(O)C5O)c(OC)c4)OCC23)ccc1O (centres undefined) | 5.01µM* | 1.0% | i | 0.1% | 0.3%
CN(Cc1cccc(C(F)(F)F)c1)C(=O)C1CCC(=O)N(CC2CCCCC2)C1 (centres undefined) | 48.3% | u | u | x | -37.7%
COc1ccccc1C(=O)N1CCc2nc(C3CC3)nc(-c3ccc(Cl)cc3)c2C1 | 44.7µM* | x | x | x | x
NC(N)=N/N=C/c1ccc(Cl)c(Cl)c1 | u | u | i | u | 12.6µM*
C=CCSc1nc2ccccc2n1C(=O)/C=C/c1cc(OC)c(OC)c(OC)c1 | 3.7% | u | 3.55µM* | 10µM* | 11.2µM*
Oc1ccc(-c2c(-c3ccsc3)sc3ccccc23)cc1 | -10.1% | 11.2µM* | u | u | -43.2%
C=C(C)CNC(=S)NNC(=O)CCn1c2cc(Cl)ccc2c2ccc(Cl)cc21 | u | u | i | 3.3% | -52.4%
CC(C)(C)c1ccc(S(=O)(=O)N2CCN(Cc3noc(CCC(=O)N4CCCCC4)n3)CC2)cc1 | u | u | x | x | -23.7%
SMILES | 12-LOX inh | TGFb inhibitor | S2 tox | ATXN2 expr inh | HepG2 tox
CN1C[C@@H](NC(=O)Nc2ccccc2)C[C@H]1c1nc(-c2ccc(F)cc2)no1 | -2.9%[176 µM] | x | x | x | x
N#CC1=C(N)n2c(s/c(=C\c3ccco3)c2=O)=C(C#N)C1c1ccco1 (centres undefined) | 12.6µM* | -18.2% | i | u | -21.0%
Cc1nn(CCC(=O)Nc2cccc(F)c2)c(=O)c(C#N)c1C | -3.8% | x | x | x | x
CCOc1ccccc1N1CSC2=C(C#N)C(c3c(OC)ccc4ccccc34)CC(=O)N2C1 (centres undefined) | 3.16µM* | u | i | -8.6% | -11.6%
CCCCC(CC)Cn1c(N)c(C#N)c2nc3ccccc3nc21 (centres undefined) | u | u | i | -17.5% | 14.1µM*
Cc1ccc(S(=O)(=O)c2cnc(SCC(=O)Nc3ccc4c(c3)OCCO4)[nH]c2=O)cc1C | 0.0% | 8.1% | i | -2.3% | -12.3%
CN1[C@@H](CCC(=O)Nc2ccccc2)CNC(=O)[C@@H]2[C@H]1CCN2Cc1cccc(OC(F)(F)F)c1 | -0.3% | x | x | x | x
CCOC(=O)Cc1ccc(NC(=O)Nc2nnc(N3CCCC3)s2)cc1 | 16.9% | x | x | x | x

Bioassay records: PubChem, National Center for Advancing Translational Sciences (NCATS)
